# Measured values reported in PubChem BioAssay (NCI).
# Compounds without any hit were thinned out: in the full panel of roughly 83,000, 20% have a hit.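 Compound tested at a single concentration for 48 hours in 96-well plates; a percent growth value below 10 was scored as active.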 Unmarked numbers belong to inactive results. Active and inactive are the calls of the source.
# Tests used:
# Assay in all cases: NCI-60 one-dose screen, 48 h (100 = growth as untreated, 0 = no growth, -100 = all killed)
# Details in all cases: 10 µM unless noted
# SR leukemia = tested on: SR leukemia
# RPMI-8226 leukemia = tested on: RPMI-8226 leukemia
# OVCAR-8 ovarian = tested on: OVCAR-8 ovarian
# OVCAR-4 ovarian = tested on: OVCAR-4 ovarian
# SK-OV-3 ovarian = tested on: SK-OV-3 ovarian
# IGROV1 ovarian = tested on: IGROV1 ovarian
# OVCAR-3 ovarian = tested on: OVCAR-3 ovarian
# HS 578T breast = tested on: HS 578T breast
# NCI/ADR-RES ovarian = tested on: NCI/ADR-RES ovarian
# T-47D breast = tested on: T-47D breast
# BT-549 breast = tested on: BT-549 breast
# MDA-MB-435 melanoma = tested on: MDA-MB-435 melanoma
# SW-620 colon = tested on: SW-620 colon
# MCF7 breast = tested on: MCF7 breast
# HCT-116 colon = tested on: HCT-116 colon
# HCC-2998 colon = tested on: HCC-2998 colon
# KM12 colon = tested on: KM12 colon
# OVCAR-5 ovarian = tested on: OVCAR-5 ovarian
SMILES,growth (SR leukemia),growth (RPMI-8226 leukemia),growth (OVCAR-8 ovarian),growth (OVCAR-4 ovarian),growth (SK-OV-3 ovarian),growth (IGROV1 ovarian),growth (OVCAR-3 ovarian),growth (HS 578T breast),growth (NCI/ADR-RES ovarian),growth (T-47D breast),growth (BT-549 breast),growth (MDA-MB-435 melanoma),growth (SW-620 colon),growth (MCF7 breast),growth (HCT-116 colon),growth (HCC-2998 colon),growth (KM12 colon),growth (OVCAR-5 ovarian)
O=C(O)c1c(=O)cccc2ssc12,-9.58% (active),4.35% (active),24.1%,-37.1% (active),39.1%,76.1%,-34.3% (active),22.4%,29.2%,-43% (active),20.2%,23.3%,-34.4% (active),-17% (active),2.36% (active),13.5%,3.59% (active),–
CCCCn1c(-c2ccc(C(=O)O/N=C(\N)c3ccc4ccccc4c3)cc2)nc(-c2ccccc2)c1-c1ccccc1,12.1%,67.3%,72.2%,55.5%,99%,–,71.7%,57.9%,30.9%,46.2%,–,85.1%,80.1%,61.2%,60.8%,95.8%,76.7%,–
O=C1/C(=C/c2ccccc2O)N=C2SCCCN12,117%,103%,98.4%,82.9%,100%,91.3%,92.9%,87.7%,99.6%,84.5%,98%,96.6%,89.3%,92.2%,95.5%,–,90.2%,–
CCOc1nc(-c2ccccc2)cc2c(O)c(C(=O)O)[nH]c(=O)c12,98.1%,58.1%,107%,99%,97.5%,96.1%,101%,104%,60.9%,97.9%,108%,109%,114%,103%,105%,–,93.4%,–
Cc1ccc(NC(=O)/C=C/c2ccccc2)c(C(N)=O)c1,-23.3% (active),23.2%,55.1%,31.4%,2.6% (active),91.4%,-25.8% (active),-3.46% (active),24.7%,27.6%,94%,-45.5% (active),22.7%,15.7%,34.4%,80.8%,14.4%,–
COc1cccc(/C=C2\Oc3cc(OCCN4CCCC4)ccc3C2=O)c1,22.2%,91.7%,98.4%,111%,108%,–,97%,–,93.8%,91.4%,80.4%,99.5%,86.9%,77.4%,78%,–,97.8%,–
COc1ccc(/C=C\c2cc(OC)c(OC)c(OC)c2)cc1OC(=O)c1cccc(Cn2cc(CCOC(=O)[C@H](N)Cc3cn(C)c4ccccc34)nn2)c1,-0.0904% (active),25.9%,23%,20.9%,34.7%,16.2%,1.65% (active),26.9%,6.28% (active),70.2%,3.82% (active),-32.7% (active),–,12.6%,3.68% (active),20.7%,5.51% (active),–
Cc1nn(-c2cc(=O)[nH]c3ccccc23)c(N)c1C#N,105%,99.9%,99.2%,105%,111%,77.7%,106%,98.6%,108%,104%,110%,106%,103%,97.5%,107%,115%,101%,–
COc1ccccc1Nc1nc(-c2cc3cccc(C(F)(F)F)c3oc2=O)cs1,10.2%,16.8%,9.28% (active),37.1%,31.3%,22.9%,-21.7% (active),31.4%,15%,68.9%,41.9%,-44.8% (active),24%,15.7%,2.41% (active),–,3.87% (active),–
Cc1ccc2c(C(C[N+](=O)[O-])c3ccccc3F)c(-c3ccccc3)[nH]c2c1 (stereo unspecified),25.8%,51.5%,56.5%,65.7%,31.5%,32%,13.2%,33.8%,23.9%,29.3%,50%,-30.3% (active),19.7%,24.4%,25.9%,73.9%,23.3%,–
Cc1cc2c3ccccc3ccc2[n+]2ccccc12,-22.5% (active),–,-28.5% (active),31.6%,71.5%,–,27.1%,-23.7% (active),46.7%,4.64% (active),-2.46% (active),76.5%,33%,27.2%,43.5%,47%,25.9%,81.1%
COc1ccc(-c2nc3ccc(-c4nc5ccc(N6CCN(c7ccccc7)CC6)cc5[nH]4)cc3[nH]2)cc1OC,–,-23% (active),-4.55% (active),-49.9% (active),107%,16.2%,-68.3% (active),-0.217% (active),67.3%,-36.4% (active),52.9%,-3.15% (active),-32.7% (active),-85.3% (active),-100% (active),-53.6% (active),4.37% (active),-44.1% (active)
O=S(=O)(Nc1ccc(I)cc1F)c1ccc(-c2cnc(C3CC3)o2)cc1,–,71.1%,70%,60.5%,71.5%,45.4%,16.1%,35.2%,28%,52%,45.7%,2.11% (active),27.2%,27.9%,40.8%,76.9%,52.9%,88.2%
Cn1c(O)c(N=NC(=O)c2cc(-c3ccccc3)on2)c2ccccc21,–,115%,104%,95.7%,108%,102%,115%,96.2%,94.9%,101%,103%,95.3%,105%,77.5%,98.9%,102%,101%,102%
C=C(C)[C@@H]1CC[C@]2(C(N)=O)CC[C@]3(C)[C@H](CC[C@@H]4[C@@]5(C)C/C(=C/c6ccco6)C(=O)C(C)(C)[C@@H]5CC[C@]43C)[C@@H]12,–,84.6%,93.8%,95.8%,102%,101%,105%,95.3%,96.6%,80%,108%,98%,105%,79.8%,83.3%,117%,97.6%,101%
CSc1nc(NCCO)c(C#N)c(-c2cccc([N+](=O)[O-])c2)n1,–,103%,99.1%,105%,102%,97.9%,112%,93.4%,98.1%,94.1%,96.6%,99.8%,101%,91.4%,96.1%,102%,98.3%,98.1%
O=C1/C(=C/c2cn(-c3ccccc3)nc2-c2ccccc2)SC(=S)N1CCc1ccccc1,–,102%,105%,103%,109%,108%,107%,104%,107%,96.5%,109%,97.6%,100%,95.3%,102%,107%,100%,107%
COc1ccc(-c2cc(NC(=O)Nc3ccc4ncsc4c3)no2)cc1,–,92.6%,102%,96.2%,118%,107%,114%,93.3%,106%,86.6%,106%,105%,105%,84.6%,102%,103%,100%,98.6%
